Data taken from PubChem BioAssay (EPA / NIEHS).
Active and inactive are the calls of the source. Rule for the calls, unless noted: active = hit-call score of the fitted dose curve at least 0.9, where 1 is the maximum; inactive = score below 0.9.

Tests used:
[1] = Tanguay_ZF_120hpf_MO24: Oregon State University Tanguay Lab 24 Hour Post-fertilization zebrafish Assay for Mortality (AID 2284389)
Outline: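 Dechorionated wild-type zebrafish embryos, 1 per well, statically exposed from 6 hpf at 28C, 0.64% DMSO final. Mortality scored as binary present/absent at 24 hpf by brightfield microscopy, relative to DMSO.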

[2] = Tanguay_ZF_120hpf_DP24: Oregon State University Tanguay Lab 24 Hour Post-fertilization zebrafish Assay for Delayed Development (AID 2284390)
Outline: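 Dechorionated 5D wild-type zebrafish embryos exposed statically from 6 hpf, one per well, 0.64% DMSO final, 28 C, sealed and dark. Developmental progression scored at 24 hpf by brightfield as binary present/absent; dead embryos excluded.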

[3] = Tanguay_ZF_120hpf_CRAN: Oregon State University Tanguay Lab 120 Hour Post-fertilization zebrafish Assay for Craniofacial Malformation (AID 2284397)
Outline: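 Dechorionated Tropical 5D wild-type zebrafish embryos, one per well, were statically exposed from 6 to 120 hpf at 28C in 0.64% DMSO, with 5uM trimethyltin chloride as positive control. Craniofacial malformation was scored present/absent by brightfield microscopy, relative to DMSO.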

[4] = Tanguay_ZF_120hpf_AXIS: Oregon State University Tanguay Lab 120 Hour Post-fertilization zebrafish Assay for Axial Malformation (AID 2284398)
Outline: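 Dechorionated 5D wild-type zebrafish embryos exposed statically, one per well, from 6 to 120 hpf at 28C, 0.64% DMSO. Axial malformation scored as present/absent by brightfield microscopy at 120 hpf; dead embryos not scored.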

[5] = Tanguay_ZF_120hpf_MORT: Oregon State University Tanguay Lab 120 Hour Post-fertilization zebrafish Assay for Mortality (AID 2284399)
Outline: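 Dechorionated wild-type Tropical 5D zebrafish embryos, one per well from 6 hpf, static exposure to 120 hpf at 28C in sealed dark plates, 0.64% DMSO final. Mortality scored as binary by brightfield at 24 and 120 hpf.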

[6] = Tanguay_ZF_120hpf_EDEM: Oregon State University Tanguay Lab 120 Hour Post-fertilization zebrafish Assay for Edema Malformation (AID 2284400)
Outline: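 Dechorionated Tropical 5D wild-type embryos, one per well, statically exposed from 6 to 120 hpf at 28C in 0.64% DMSO. Edema scored present/absent by brightfield microscopy at 120 hpf; dead embryos not scored; fit versus DMSO.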

[7] = Tanguay_ZF_120hpf_MUSC: Oregon State University Tanguay Lab 120 Hour Post-fertilization zebrafish Assay for Muscle Malformation (AID 2284401)
Outline: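 Dechorionated Tropical 5D wild-type zebrafish embryos exposed statically from 6 to 120 hpf at 28C, one per well, in 0.64% DMSO. Muscle malformation scored present/absent by brightfield microscopy at 120 hpf, fitted against DMSO.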

[8] = Tanguay_ZF_120hpf_BRN: Oregon State University Tanguay Lab 120 Hour Post-fertilization zebrafish Assay for Brain Region Malformation (AID 2284402)
Outline: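 Dechorionated wild-type Tropical 5D zebrafish embryos exposed statically from 6 to 120 hpf at 28C, one per well, 0.64% DMSO final. Brain malformation scored at 120 hpf by brightfield as present/absent; dead embryos not scored.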

[9] = Tanguay_ZF_120hpf_TCHR: Oregon State University Tanguay Lab 120 Hour Post-fertilization zebrafish Assay for Touch Responsive (AID 2284403)
Outline: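 Dechorionated Tropical 5D wild-type zebrafish embryos, one per well from 6 hpf, were statically exposed to 120 hpf at 28 °C (0.64% DMSO). Touch response was scored present/absent at 120 hpf and not scored in dead larvae.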

[10] = Tanguay_ZF_120hpf_ANY: Oregon State University Tanguay Lab 120 Hour Post-fertilization zebrafish Assay for Any Mortality and Malformation (AID 2284404)
Outline: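 Dechorionated Tropical 5D wild-type embryos, one per well from 6 hpf, static exposure in sealed, dark plates at 28C until 120 hpf, 0.64% DMSO final. Brightfield scoring of mortality and malformations as binary presence/absence, pooling 13 morphology endpoints.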

[11] = CCTE_Padilla_ZF_Score.Craniofacial: CCTE's 144 Hour Post-fertilization zebrafish Assay Score for Craniofacial Malformation, Padilla Lab (AID 2284405)
Outline: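 Wild-type zebrafish embryos (with chorions), one per well in 10% Hanks', were dosed at 6–8 hpf in sealed plates and kept at 26C. They were rinsed at 5 dpf. At 6 dpf two blinded assessors scored craniofacial malformations by brightfield stereomicroscopy.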

[12] = CCTE_Padilla_ZF_Score.Edema: CCTE's 144 Hour Post-fertilization zebrafish Assay Score for Edema Malformation, Padilla Lab (AID 2284406)
Outline: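 Wild-type zebrafish embryos, one per well in Hanks' solution, dosed at 6-8 hpf, sealed and reared at 26C on a 14:10 h cycle; rinsed on 5 dpf. At 6 dpf, blinded assessors scored edema by stereomicroscopy.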

[13] = CCTE_Padilla_ZF_Score.Spine: CCTE's 144 Hour Post-fertilization zebrafish Assay Score for Spine Malformation, Padilla Lab (AID 2284407)
Outline: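 Wild-type zebrafish embryos, one per well in Hanks' solution, dosed at 6–8 hpf in sealed plates at 26C, 14:10 h light:dark; rinsed at 5 dpf. Two blinded assessors scored spinal defects by stereomicroscopy at 6 dpf; fitted versus DMSO.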

[14] = CCTE_Padilla_ZF_Score.Swim_bladder: CCTE's 144 Hour Post-fertilization zebrafish Assay Score for Swim Bladder Malformation, Padilla Lab (AID 2284408)
Outline: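 Wild-type zebrafish embryos, one per well in 10% Hanks', dosed at 6–8 hpf, sealed, reared at 26C and rinsed at 5 dpf. Blinded assessors scored uninflated swim bladder by stereomicroscopy at 6 dpf, relative to DMSO.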

[15] = CCTE_Padilla_ZF_Score.Position: CCTE's 144 Hour Post-fertilization zebrafish Assay Score for Position, Padilla Lab (AID 2284409)
Outline: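 Wild-type zebrafish embryos (with chorions) exposed singly from 6–8 hpf in sealed wells of Hanks' solution at 26C, rinsed at 5 dpf. At 6 dpf, blinded assessors scored abnormal water-column position by brightfield stereomicroscopy, relative to DMSO.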

[16] = CCTE_Padilla_ZF_Score.Living: CCTE's 144 Hour Post-fertilization zebrafish Assay Score for Viability, Padilla Lab (AID 2284410);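 note: larval death at 6 dpf judged by absent heartbeat or coagulation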
Outline: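 Wild-type zebrafish embryos were exposed singly from 6–8 hpf in sealed wells of Hanks' solution at 26C, then rinsed at 5 dpf. At 6 dpf, blinded assessors scored mortality (no heartbeat or coagulation) by stereomicroscopy, fitted against DMSO.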

[17] = CCTE_Padilla_ZF_Score.General: CCTE's 144 Hour Post-fertilization zebrafish Assay Score for General Malformation, Padilla Lab (AID 2284411)
Outline: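 Wild-type zebrafish embryos were plated singly at 6-8 hpf in 10% Hanks' and exposed in sealed wells at 26C until rinsed on 5 dpf. At 6 dpf two blinded assessors scored mortality, hatching and malformations by stereomicroscopy; gain-of-signal versus DMSO.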

[18] = CCTE_Padilla_ZF_Score.Tail: CCTE's 144 Hour Post-fertilization zebrafish Assay Score for Tail Malformation, Padilla Lab (AID 2284414)
Outline: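 Wild-type zebrafish embryos, one per well in 200 uL 10% Hanks', dosed at 6-8 hpf, sealed, and kept at 26 C on a 14:10 h light cycle. Chemical was rinsed out at 5 dpf. Blinded brightfield scoring of tail defects followed at 6 dpf.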

[19] = CCTE_Padilla_ZF_Score.Blood_pooling: CCTE's 144 Hour Post-fertilization zebrafish Assay Score for Blood Pooling, Padilla Lab (AID 2284415)
Outline: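 Wild-type outbred zebrafish embryos, one per well in 10% Hanks', exposed from 6–8 hpf in sealed plates at 26C on 14:10 h light:dark, rinsed at 5 dpf. Blinded stereomicroscope scoring of blood pooling at 6 dpf; gain-of-signal versus DMSO.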

[20] = CCTE_Deisenroth_H295R-HTRF_384WELL_CTOX: Cytotoxicity Assessment in CCTE's H295R-HTRF Assay, Deisenroth Lab (AID 2284380; active = hit-call score of the fitted dose curve at least 0.9, where 1 is the maximum)
Outline: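 H295R adrenocortical carcinoma cells plated 24 h, then exposed 48 h to nine-point series 0.001–100 uM final, triplicate, n=5. ATP measured by CellTiter-Glo 2.0 luminescence on same plates after medium collection; loss versus DMSO.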

Measured: AC50

O=C(O)C(F)(F)C(F)(F)C(F)(F)C(F)(F)C(F)(F)C(F)(F)F
not listed: [20]
inactive: all other assays above

CC(C)CCCCCCOC(=O)c1ccccc1C(=O)OCCCCCCC(C)C
inactive: [17]

CCOP(=S)(OCC)SCCS(=O)(=O)CC
inactive: [17]

Fc1ccc(C2(Cn3cncn3)OC2c2ccccc2Cl)cc1 (configuration not stated)
inactive: [20]

Nc1cccc2ccccc12
inactive: [17]

NC(=S)Nc1ccccc1
inactive: [17]

Nc1ncc([N+](=O)[O-])s1
inactive: [17]

O=C(O)C(F)(F)C(F)(F)C(F)(F)C(F)(F)C(F)(F)C(F)(F)C(F)(F)C(F)(F)C(F)(F)C(F)(F)F
active: [10] 66500 nM | [11] 2410 nM | [12] 2400 nM | [14] 2410 nM | [16] 50700 nM | [17] 2510 nM
not listed: [5] | [20]
inactive: all other assays above

CCOP(=S)(OCC)Oc1ccc(S(C)=O)cc1 (configuration not stated)
inactive: [17]

CCC1(c2ccc(N)cc2)CCC(=O)NC1=O (configuration not stated)
inactive: [20]

O=C(O)CCC(F)(C(F)(F)F)C(F)(F)F
inactive: [11] | [12] | [13] | [14] | [15] | [16] | [17] | [18] | [19]

CC(=O)C(Cl)C(=O)N(C)C (configuration not stated)
inactive: [17]

COc1cc(OC)nc(NC(=O)NS(=O)(=O)c2ncccc2C(=O)N(C)C)n1
inactive: [17]

BrCCBr
inactive: [17]
